Several values for one entry are separate records, joined by “and”; a condition that tells them apart may be missing. Identical values can stand only once. Out of some 6,400 compounds screened, about 610 (9.5%) were called active. This is one part of a sample in which actives are shown more often than they occur. Cut-off read from the data, not from the text of the source: active = activity change below about -70%; inconclusive = no clear call, values can overlap the other calls; inactive = above that. More than one record can exist for a structure, and the calls need not agree.
Assay: T. gondii ME49Luc in HeLa cells, luciferase assay, 72 h, no IFN-y (AID 1259421)
Conditions: stronger effect = lower value, concentration not given here

| SMILES | activity change, negative = inhibition |
| --- | --- |
| O=C(O)c1ccc2c(c1)nc(Nc1cccc(Cl)c1)c1ccncc12 | -81.6% (active) |
| C#CCC(Cc1cnc2nc(N)nc(N)c2n1)c1ccc(C(=O)N[C@@H](CCC(=O)O)C(=O)O)cc1 (some centres undefined) | -66.9% (inactive) |
| O[n+]1ccccc1[S-].O[n+]1ccccc1[S-].[Zn+2] | -66.7% (inactive) |
| COc1ccc2cc(-c3cc(-c4cc(Cl)cc(Cl)c4)nn3[C@@H](C)c3ccc(C(=O)NCCC(=O)O)cc3)ccc2c1 | -64.1% (inactive) |
| COc1ccc2cc(-c3nc(-c4ccc(S(C)=O)cc4)[nH]c3-c3ccncc3)ccc2c1 (centres undefined) | -51.3% (inactive) |
| CCCCCCCCCCC(C)(C)C(=O)Nc1c(OC)cc(OC)cc1OC | 16.9% (inactive) |
| CC1(C)O[C@H]2CC(=O)OC[C@]23[C@H]2CC[C@@]4(C)[C@H](c5ccoc5)OC(=O)[C@H]5O[C@]54[C@]2(C)C(=O)C[C@@H]13 | 7.46% (inactive) |
| CC(C)[C@H](CO)Nc1nc(Nc2cc(N)cc(Cl)c2)c2ncn(C(C)C)c2n1 | -82.6% (active) |
| c1ccc(CNc2ncnc3ccccc23)cc1 | -3.07% (inactive) |
| NCCNS(=O)(=O)c1cccc2cnccc12 | 1.67% (inactive) |
| CC(C)CN(C[C@@H](O)[C@H](Cc1ccccc1)NC(=O)O[C@H]1CCOC1)S(=O)(=O)c1ccc(N)cc1 | 0.811% (inactive) |
| Cc1cc(/C(=C\Nc2ccc(Cl)cc2)C(=O)Nc2ccc(Cl)cc2)on1 | 18.7% (inactive) |
| COC(=O)c1ccccc1NC(=O)c1ccc(F)cc1 | 31.7% (inactive) and 41.2% (inactive) |
| COc1ccc(C[C@H](NC(=O)[C@H](C)NC(=O)CN2CCOCC2)C(=O)N[C@@H](Cc2ccccc2)C(=O)[C@]2(C)CO2)cc1 | -76% (active) |
| CCN(Cc1ccccc1)C(=O)Cn1c(=O)n(C)c2cnc(-c3ccccc3)nc21 | 9.96% (inactive) |
| CC(=O)OCC(=O)[C@@]1(O)CCC2C3CCC4=CC(=O)C=C[C@]4(C)[C@@]3(F)[C@@H](O)C[C@@]21C (some centres undefined) | -18.2% (inactive) |
| CC(=O)N(C)C1(c2ccccc2)CCN(CCC[C@]2(c3ccc(Cl)c(Cl)c3)CCCN(C(=O)c3ccccc3)C2)CC1 | -7.4% (inactive) |
| CCCCCS(=O)(=O)CCCCCCCCCCn1c(-c2ccc(O)cc2)c(C)c2cc(O)ccc21 | -63.6% (inactive) and -77.2% (active) |
| CS(=O)(=O)c1cccc(CNc2nc(Nc3ccc4c(c3)CCC(=O)N4)ncc2C(F)(F)F)c1 | -29.4% (inactive) |
| CN(C)Cc1cccc(N=C(c2ccccc2)c2c(O)[nH]c3cc(C(=O)N(C)C)ccc23)c1 | -81.4% (active) |

| SMILES | activity change, negative = inhibition |
| --- | --- |
| COc1ccc(-c2coc3c(O)c(O)c(OC)cc3c2=O)cc1 | 77.9% (inactive) |
| N#CC(Cc1ccc(O)cc1)c1ccc(O)cc1 (centres undefined) | 6.16% (inactive) and 5.25% (inactive) |
| C=C1/C(=C/C=C2/CCC[C@]3(C)[C@@H]([C@H](C)CCCC(C)C)CC[C@@H]23)C[C@@H](O)C[C@@H]1O | -75.5% (active) |
| NC(COCc1ccccc1)C(=O)O (centres undefined) | 2.58% (inactive) |
| N#Cc1c(N)nc(SCc2csc(-c3ccc(Cl)cc3)n2)c(C#N)c1-c1ccc(OCCO)cc1 | -62.2% (inactive) |
| CC[C@H](CO)Nc1nc(NCc2ccccc2)c2ncn(C(C)C)c2n1 | -9.71% (inactive) |
| COCC1=C(C(=O)OC(C)OC(=O)OC(C)C)N2C(=O)[C@@H](NC(=O)/C(=N/OC)c3csc(N)n3)[C@H]2SC1 (some centres undefined) | -2.51% (inactive) |
| O=C(O)[C@H](O)[C@@H](O)[C@H](O)[C@H](O)CO | -60.2% (inactive) |
| O=C(O)c1cc(Oc2ccc([N+](=O)[O-])cc2)cc(Oc2ccc([N+](=O)[O-])cc2)c1 | 4.54% (inactive) and 5.04% (inactive) |
| CC(=O)OCC(=O)[C@@]1(O)CCC2C3CCC4=CC(=O)CC[C@]4(C)C3=CC[C@@]21C (some centres undefined) | -0.754% (inactive) |
| COc1cccc(OC)c1-c1ccc(C[C@H](NC(=O)c2c(Cl)cccc2Cl)C(=O)O)cc1 | 4.91% (inactive) |
| CC(=O)O[C@@]12CO[C@@H]1C[C@H](O)[C@@]1(C)C(=O)[C@H](O)C3=C(C)[C@@H](OC(=O)[C@H](O)[C@@H](NC(=O)OC(C)(C)C)c4ccccc4)C[C@@](O)([C@@H](OC(=O)c4ccccc4)[C@H]21)C3(C)C | -73.3% (active) and -80.3% (active) |
| CC1(C)Oc2ccc(C#N)cc2[C@H](N2CCCC2=O)[C@H]1O (racemic) | 17% (inactive) |
| CCN(CC)c1ccc(C(=C2C=CC(=[N+](CC)CC)C=C2)c2ccccc2)cc1 | -79.9% (active) |
| Nc1nc(=S)c2ncn([C@@H]3O[C@H](CO)[C@@H](O)[C@H]3O)c2[nH]1 | -79.5% (active) |
| COc1ccc(-c2cc(=O)c3c(OC)c(OC)c(OC)cc3o2)cc1OC | -3.44% (inactive) |
| COc1c(OC)c2occc2c2oc(=O)ccc12 | 9.46% (inactive) |
| C[N+]1(C)[C@@H]2CC(OC(=O)[C@H](CO)c3ccccc3)C[C@H]1[C@@H]1O[C@@H]12 (some centres undefined) | 10.8% (inactive) |
| CCCCCCCCCCOc1cc2c(=O)c(C(=O)OCC)c[nH]c2cc1OCC | 30.1% (inactive) |

Source: PubChem BioAssay AID1259421 (Broad Institute, 2018)
